Laboratory results taken from PubChem BioAssay (EPA / NIEHS).
Records with an inconclusive call do not appear. Calls of active or inactive are those of the source. The calls were made as follows, unless noted: active = hit-call score of the fitted dose curve at least 0.9, where 1 is the maximum; inconclusive = response in the unintended direction; inactive = score below 0.9.

Key:
[1] = Tanguay_ZF_120hpf_OTIC_legacy: (Legacy) Oregon State University Tanguay Lab 120 Hour Post-fertilization zebrafish Assay for Otic Vesicle Malformation (AID 2283639)
How it was run: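 Wild-type zebrafish larvae, whole-embryo exposure from early stage to 120 hpf at 28C. Binary brightfield scoring of otic vesicle morphology, fitted in the positive direction against the DMSO baseline.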

[2] = Tanguay_ZF_120hpf_PE_legacy: (Legacy) Oregon State University Tanguay Lab 120 Hour Post-fertilization zebrafish Assay for Pericardial Edema (AID 2283640);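 as to AC50: potency for increased incidence of pericardial edema versus DMSO baseline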
How it was run: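 Scoring was binary, by brightfield microscopy at 120 hpf, and skipped where mortality occurred. Wild-type embryos were kept under sealed, foil-covered static exposure at 28C in 0.64% (vol/vol) DMSO.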

[3] = Tanguay_ZF_120hpf_BRAI_legacy: (Legacy) Oregon State University Tanguay Lab 120 Hour Post-fertilization zebrafish Assay for Brain Malformation (AID 2283641)
How it was run: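 Binary brightfield scoring of brain malformation at 120 hpf in Tropical 5D larvae held under static exposure at 28C (0.64% v/v DMSO), non-mortality endpoints skipped if dead. Positive control: 5uM trimethyltin chloride; fit versus DMSO.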

[4] = Tanguay_ZF_120hpf_SOMI_legacy: (Legacy) Oregon State University Tanguay Lab 120 Hour Post-fertilization zebrafish Assay for Somite Malformation (AID 2283647)
How it was run: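 Binary somite-defect scoring at 120 hpf, omitted for embryos that died, in wild-type (Tropical 5D) zebrafish with chorion removed by pronase at 4 hpf; static exposure began 6 hpf, single embryos per well, 28C, 0.64% DMSO; fitted positive versus DMSO.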

[5] = Tanguay_ZF_120hpf_PFIN_legacy: (Legacy) Oregon State University Tanguay Lab 120 Hour Post-fertilization zebrafish Assay for Pectoral Fin Malformation (AID 2283648);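 also: each larva judged yes or no for fin defect by brightfield with dead larvae skipped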
How it was run: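 Scoring of pectoral fin malformation was binary, made at 120 hpf on larvae exposed statically from 6 hpf after enzymatic chorion removal. Activity was fitted upward relative to DMSO controls at 0.64% (vol/vol).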

[6] = Tanguay_ZF_120hpf_CFIN_legacy: (Legacy) Oregon State University Tanguay Lab 120 Hour Post-fertilization zebrafish Assay for Caudal Fin Malformation (AID 2283649)
How it was run: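 Binary brightfield scoring of caudal fin defects at 120 hpf after static, light-shielded exposure at 28C from 6 hpf. Tropical 5D embryos, chorion removed with pronase at 4 hpf, final DMSO 0.64%.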

[7] = Tanguay_ZF_120hpf_CIRC_legacy: (Legacy) Oregon State University Tanguay Lab 120 Hour Post-fertilization zebrafish Assay for Circulatory Malformation (AID 2283651)
How it was run: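 Binary circulatory-malformation call at 120 hpf via brightfield imaging, relative to DMSO controls. Embryos (5D strain, chorion removed) received static, light-shielded exposure at 28C.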

[8] = Tanguay_ZF_120hpf_SWIM_legacy: (Legacy) Oregon State University Tanguay Lab 120 Hour Post-fertilization zebrafish Assay for Swim Bladder Malformation (AID 2283654);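 also: swim bladder malformation in each larva scored yes or no under brightfield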
How it was run: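 Static waterborne exposure of single dechorionated Tropical 5D zebrafish embryos, 6–120 hpf, 28C, 0.64% DMSO final. Read-out: swim bladder malformation, present/absent, relative to DMSO negative control; trimethyltin chloride 5uM served as positive control.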

[9] = Tanguay_ZF_120hpf_PIG_legacy: (Legacy) Oregon State University Tanguay Lab 120 Hour Post-fertilization zebrafish Assay for Pigmentation Malformation (AID 2283650)
How it was run: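 Endpoint is incidence of abnormal pigmentation at 120 hpf in dechorionated 5D zebrafish exposed singly from 6 hpf at 28C, DMSO vehicle at 0.64%. Embryos dying by 24 or 120 hpf are excluded from scoring.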

[10] = read-out: solute carrier (SLC22A6), SLC22A6 (gene 9356); assay: LTEA_HepaRG_SLC22A6: Life Technologies and Expression Analysis (LTEA) Assay for solute carrier (SLC22A6) using HepaRG (AID 2283653; active = hit-call score of the fitted dose curve at least 0.9, where 1 is the maximum; inactive = score below 0.9); conditions: mRNA level, 48 h; actives raise or lower the signal
Procedure: LTEA_HepaRG is a cell based, multiplexed-readout assay that uses HepaRG, a human liver cell line, with measurements taken at 48 hours after chemical dosing on a 96-well plate.LTEA_HepaRG_SLC22A6 is one of 102 assay component(s) measured in the LTEA HepaRG cell culture assay. It is a marker of NR mediated transport.Data from the assay component LTEA_HepaRG_SLC22A6 was analyzed into 1 endpoint. This assay endpoint, LTEA_HepaRG_SLC22A6, was analyzed with bidirectional fitting relative to DMSO as the negative control and baseline of activity. Using a type of inducible reporter, measures of mRNA induction for gain or loss-of-signal activity can be used to understand regulation of transcription factor activity. To generalize the intended target to other relatable targets, this assay endpoint is annotated to the transporter intended target family, where the subfamily is organic anion transporter.
A total of 1060 chemcials from the ToxCast library were tested in eight-point concentration-response experiments. Cell culture and cytotoxicity assays were conducted at Thermo Fisher Scientific's Custom Services facility (Madison, WI). A single lot of human HepaRG cells (Thermo Fisher Scientific, Frederick, MD) was used for the cell culture experiments. 96-well format collagen type I coated plates of human HepaRG cells were prepared using established methods. Briefly, cryopreserved HepaRG cells were thawed, plated at a density of approximately 100,000 cells/well in HepaRG Thaw, Plate, and General Purpose media (HPRG770, Thermo Fisher Scientific), and incubated for 48 hours. 0.5% DMSO was selected as vehicle control to balance the requisite need of DMSO in HepaRG cultures to maintain differentiation (for example, baseline metabolism, proportions of hepatocytes vs. cholangiocytes), while enabling further hepatic receptor pathway activation (for example, PXR and CAR) in response to chemical exposure. 48 hours after plating, the culture medium was replaced with HepaRG Serum-Free Incudtion Media. Cells were exposed to each test chemical in duplicate and maintained in CO2 incubators for another 48 hours. Chemical plates were thawed to room temperature and 200x concentrations of treatment groups were prepared. 8-point conentration-reponse curves were made with the highest exposure at 100 uM, followed by half-log dilutions, all in 0.5% DMSO. Each test plate contained variouse controls, induction positive controls (1mM phenobarbital), cytotoxicity positive controls ([…] aflatoxin B1), vehicle controls (0.5% DMSO), and total lysis controls (0.5% DMSO). Cell morphology images were taken using an Essen IncuCyte FLR automated microscope, with six 96-well plates imaged in about 24 minutes. Images were captured and exported and JPEG files. Spent culture media was transfered to black-well plates for the LDH assay, and remaining media was sorted at -80 C for later use. Cells were treated with RLT buffer and frozen until shipped for gene expression analysis. Total RNA was isolated from the cell suspension in 75 uL of Buffer RLT (Qiagen, Germantown, MD 20874) by Quintiles/Expression Analysis (Durham, NC) using a custom isolation procedure. Total RNA from each plate well was transferred to a preamplification plate. Fluidigm's 96.96 Dynamic ArrayTM (Fluidigm, Amsterdam, the Netherlands) technology was used for gene expression analyses by quantitative reverse transcription polymerase chain reaction (qRT-PCR, performed by Quintiles/Expression Analysis, Durham, NC)89. […]

Structure (SMILES)	outcome [1]	outcome [2]	outcome [3]	outcome [4]	outcome [5]	outcome [6]	outcome [7]	outcome [8]	AC50 [6]	outcome [9]	AC50 [2]	AC50 [5]	outcome [10]
CCOCCOC(C)=O	inactive	inactive	inactive	inactive	inactive	inactive	inactive	inactive	–	–	–	–	–
NS(=O)(=O)C(F)(F)C(F)(F)C(F)(F)C(F)(F)C(F)(F)C(F)(F)C(F)(F)C(F)(F)F	inactive	inactive	inactive	inactive	inactive	–	inactive	–	4.88 µM (active)	–	–	–	–
CCNc1nc(NC(C)C)nc(SC)n1	inactive	inactive	inactive	inactive	inactive	inactive	inactive	inactive	–	–	–	–	–
O=C(O)C(F)(F)C(F)(F)C(F)(F)C(F)(F)C(F)(F)C(F)(F)C(F)(F)C(F)(F)F	inactive	inactive	inactive	inactive	inactive	inactive	inactive	inactive	–	–	–	–	–
Nc1ccc(-c2ccc(N)cc2)cc1	inactive	inactive	inactive	inactive	inactive	inactive	inactive	inactive	–	–	–	–	–
Cc1cccc([N+](=O)[O-])c1	inactive	inactive	inactive	inactive	inactive	inactive	–	inactive	–	–	–	–	–
O=C(NC(=O)c1c(F)cccc1F)Nc1cc(Cl)c(OC(F)(F)C(F)F)c(Cl)c1	inactive	inactive	inactive	inactive	inactive	inactive	inactive	–	–	–	–	–	–
Cc1cc2c3c(c1)C(c1ccccc1)=N[C@@H](NC(=O)c1ccncc1)C(=O)N3CC2	inactive	inactive	inactive	inactive	inactive	inactive	–	–	–	inactive	–	–	–
CCC(C)(CC)c1cc(NC(=O)c2c(OC)cccc2OC)on1	inactive	inactive	inactive	inactive	inactive	inactive	–	inactive	–	–	–	–	–
O=NN(c1ccccc1)c1ccccc1	inactive	inactive	inactive	inactive	inactive	–	inactive	inactive	–	–	–	–	–
ClC1=C(Cl)[C@]2(Cl)[C@@H]3[C@@H](Cl)[C@H]4O[C@H]4[C@@H]3C1(Cl)C2(Cl)Cl	inactive	inactive	inactive	inactive	inactive	–	inactive	–	–	–	–	–	–
Oc1c(Cl)c(Cl)c(Cl)c(Cl)c1Cl	inactive	inactive	inactive	inactive	inactive	inactive	inactive	inactive	–	–	–	–	–
ClC1=C(Cl)[C@]2(Cl)[C@@H]3[C@@H]4C[C@@H]([C@H]5O[C@@H]45)[C@@H]3[C@@]1(Cl)C2(Cl)Cl	inactive	inactive	inactive	inactive	–	inactive	–	inactive	–	–	–	–	–
Cc1ccccc1[N+](=O)[O-]	inactive	inactive	inactive	inactive	inactive	inactive	inactive	inactive	–	–	–	–	–
CC(C)C(=O)OCC(C)(C)C(OC(=O)C(C)C)C(C)C (stereo not drawn)	inactive	–	inactive	inactive	–	inactive	inactive	inactive	–	inactive	28.8 µM (active)	–	–
N#Cc1ccc(N(CC(N)=O)CC(F)(F)F)cc1C(F)(F)F	inactive	inactive	inactive	–	inactive	inactive	–	inactive	–	inactive	–	–	–
Cc1ccccc1O	inactive	inactive	inactive	inactive	inactive	inactive	inactive	inactive	–	–	–	–	–
CCOP(=S)(OCC)SCSC(C)(C)C	inactive	inactive	inactive	inactive	inactive	–	inactive	–	–	–	–	–	–
C=CC(=O)NCNC(=O)C=C	inactive	inactive	inactive	inactive	inactive	inactive	inactive	inactive	–	–	–	–	–
CN(C)CCO	inactive	inactive	inactive	inactive	inactive	inactive	inactive	inactive	–	–	–	–	–
CCC(=O)O[C@H]1CC[C@H]2[C@@H]3CCC4=CC(=O)CC[C@]4(C)[C@H]3CC[C@]12C	inactive	inactive	inactive	inactive	inactive	inactive	inactive	inactive	–	inactive	–	–	–
CCCCCCCCOC(=O)c1ccccc1C(=O)OCCCCCCCC	inactive	inactive	inactive	inactive	inactive	inactive	inactive	inactive	–	inactive	–	–	–
C=CC(N)=O	inactive	inactive	inactive	inactive	inactive	inactive	inactive	inactive	–	inactive	–	–	–
Nn1cnnc1	inactive	inactive	inactive	inactive	inactive	inactive	inactive	inactive	–	–	–	–	–
Cc1cc(-c2ccc(N)c(C)c2)ccc1N	inactive	inactive	inactive	inactive	inactive	inactive	inactive	inactive	–	–	–	–	–
Cc1ccc(O)c(C)c1	inactive	inactive	inactive	inactive	inactive	inactive	inactive	inactive	–	inactive	–	–	–
CC1=C2C[C@H]3[C@@H](CC=C4C[C@@H](O)CC[C@@]43C)[C@@H]2CC[C@]12O[C@@H]1C[C@H](C)CN[C@H]1[C@H]2C	inactive	–	inactive	inactive	–	–	inactive	–	16.6 µM (active)	–	20.2 µM (active)	21.8 µM (active)	inactive
CCC(C)c1cc([N+](=O)[O-])cc([N+](=O)[O-])c1O (stereo not drawn)	inactive	inactive	inactive	inactive	inactive	inactive	inactive	inactive	–	–	–	–	–
Cc1ccccc1CO[C@@H]1C[C@@]2(C(C)C)CC[C@]1(C)O2	inactive	inactive	inactive	inactive	inactive	inactive	inactive	inactive	–	–	–	–	–
